# Experimental data: the supplement of paper PMC10849652
# About 7,900 targets were measured; listed, in parts, are those with a hit and a random draw of the rest. About 0.6% of all pairs of compound and target were hits. Unmarked numbers belong to inactive results.
# Experiments:
# Experiment in all cases: log2 fold change, soluble protein after heating vs DMSO (PISA); higher = thermal stabilisation; K562 cells, 10 uM, 30 min; active = over 0.2 and 3.5 SD of the protein, either way, in both replicates (recomputed)
# saracatinib = compound: CN1CCN(CCOc2cc(OC3CCOCC3)c3c(Nc4c(Cl)ccc5c4OCO5)ncnc3c2)CC1 [saracatinib]
# Outline: (§1)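 K562 cells at 2×10^6 cells/mL were treated with 10 μM compound for 30 min. Aliquots were heated for 3 min across 48°C-58°C, pooled, and extracted in PBS with 0.5% NP-40 at 4°C; soluble protein was the supernatant after 21,000xg for 90 min. Soluble protein was quantified by TMTpro 16plex LC-MS/MS with channel sums equalised, and reported as log2 fold change in thermal stability against DMSO controls, with values from duplicates.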
# sotrastaurin = compound: CN1CCN(c2nc(C3=C(c4c[nH]c5ccccc45)C(=O)NC3=O)c3ccccc3n2)CC1 [sotrastaurin]
# Outline: as §1
# alvocidib = compound: CN1CC[C@H](c2c(O)cc(O)c3c(=O)cc(-c4ccccc4Cl)oc23)[C@H](O)C1 [alvocidib]
# Outline: as §1
# Tubastatin A = compound: CN1CCc2c(c3ccccc3n2Cc2ccc(C(=O)NO)cc2)C1 [Tubastatin A]
# Outline: as §1
# [1] = compound: CNC(=O)C1=CC=CC=C1NC2=NC(=NC=C2Cl)NC3=C(C=C(C=C3)N4CCOCC4)OC
# Outline: as §1
# defactinib = compound: CNC(=O)c1ccc(Nc2ncc(C(F)(F)F)c(NCc3nccnc3N(C)S(C)(=O)=O)n2)cc1 [defactinib]
# Outline: as §1
# rucaparib = compound: CNCc1ccc(-c2[nH]c3cc(F)cc4c3c2CCNC4=O)cc1 [rucaparib]
# Outline: as §1
# [2] = compound: CNc1nc(-c2ccc3c(N)n[nH]c3c2)cc(N2C[C@@H](C(=O)NC3CCCCC3)CC[C@H]2C)n1
# Outline: as §1
# encorafenib = compound: COC(=O)N[C@@H](C)CNc1nccc(-c2cn(C(C)C)nc2-c2cc(Cl)cc(NS(C)(=O)=O)c2F)n1 [encorafenib]
# Outline: as §1
# [3] = compound: COC(=O)[C@H](CCSC)NC(=O)C1=C(C=C(C=C1)NC[C@H](CS)N)C2=CC=CC=C2
# Outline: as §1
# [4] = compound: COC1=CC=C(C=C1)CN2C=CC3=C2C=C(C=C3)C(=O)NO
# Outline: as §1
# filanesib = compound: CON(C)C(=O)N1N=C(c2cc(F)ccc2F)S[C@@]1(CCCN)c1ccccc1 [filanesib]
# Outline: as §1
# zotarolimus = compound: CO[C@H]1C[C@@H]2CC[C@@H](C)[C@@](O)(O2)C(=O)C(=O)N2CCCC[C@H]2C(=O)O[C@H]([C@H](C)C[C@@H]2CC[C@H](n3cnnn3)[C@H](OC)C2)CC(=O)[C@H](C)/C=C(\C)[C@@H](O)[C@@H](OC)C(=O)[C@H](C)C[C@H](C)/C=C/C=C/C=C/1C [zotarolimus]
# Outline: as §1
# idasanutlin = compound: COc1cc(C(=O)O)ccc1NC(=O)[C@@H]1N[C@@H](CC(C)(C)C)[C@](C#N)(c2ccc(Cl)cc2F)[C@H]1c1cccc(Cl)c1F [idasanutlin]
# Outline: as §1
# alisertib = compound: COc1cc(Nc2ncc3c(n2)-c2ccc(Cl)cc2C(c2c(F)cccc2OC)=NC3)ccc1C(=O)O [alisertib]
# Outline: as §1
# [5] = compound: COc1cc2nc(-c3cc(F)ccc3O)nc(N[C@@H]3CNC[C@H]3C(C)(C)O)c2cc1OC
# Outline: as §1
# gefitinib = compound: COc1cc2ncnc(Nc3ccc(F)c(Cl)c3)c2cc1OCCCN1CCOCC1 [gefitinib]
# Outline: as §1
# [6] = compound: COc1cccc2cc(-c3nc([C@H]4CC[C@H](C(=O)O)CC4)n4ncnc(N)c34)[nH]c12
# Outline: as §1
# lapatinib = compound: CS(=O)(=O)CCNCc1ccc(-c2ccc3ncnc(Nc4ccc(OCc5cccc(F)c5)c(Cl)c4)c3c2)o1 [lapatinib]
# Outline: as §1
# pictilisib = compound: CS(=O)(=O)N1CCN(Cc2cc3nc(-c4cccc5[nH]ncc45)nc(N4CCOCC4)c3s2)CC1 [pictilisib]
# Outline: as §1
# Sequence of UniProt P60602 (P60602 whole entry, looked up): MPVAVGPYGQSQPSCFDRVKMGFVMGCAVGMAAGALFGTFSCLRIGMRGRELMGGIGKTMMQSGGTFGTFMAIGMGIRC
# Sequence of UniProt Q15349 (Q15349 whole entry, looked up): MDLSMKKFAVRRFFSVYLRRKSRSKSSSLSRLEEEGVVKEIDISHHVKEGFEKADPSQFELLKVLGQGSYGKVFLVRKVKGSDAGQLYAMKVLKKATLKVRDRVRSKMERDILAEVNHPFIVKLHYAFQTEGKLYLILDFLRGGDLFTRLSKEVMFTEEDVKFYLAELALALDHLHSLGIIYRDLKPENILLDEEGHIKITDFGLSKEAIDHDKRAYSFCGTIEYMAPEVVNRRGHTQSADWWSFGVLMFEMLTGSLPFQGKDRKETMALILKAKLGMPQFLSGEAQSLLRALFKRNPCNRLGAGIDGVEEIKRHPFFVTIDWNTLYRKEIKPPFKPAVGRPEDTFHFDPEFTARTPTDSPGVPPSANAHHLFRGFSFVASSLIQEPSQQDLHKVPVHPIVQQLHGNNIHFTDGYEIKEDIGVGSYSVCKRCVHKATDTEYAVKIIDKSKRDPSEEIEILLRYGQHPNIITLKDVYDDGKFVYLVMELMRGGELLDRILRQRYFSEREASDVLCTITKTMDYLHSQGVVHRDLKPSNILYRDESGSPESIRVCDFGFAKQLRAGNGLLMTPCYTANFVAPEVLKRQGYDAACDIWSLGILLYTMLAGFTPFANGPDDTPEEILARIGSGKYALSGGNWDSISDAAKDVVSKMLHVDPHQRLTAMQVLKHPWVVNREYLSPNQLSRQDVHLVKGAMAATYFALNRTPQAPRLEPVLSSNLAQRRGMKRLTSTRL
# Sequence of UniProt Q9H2X9 (Q9H2X9 whole entry, looked up): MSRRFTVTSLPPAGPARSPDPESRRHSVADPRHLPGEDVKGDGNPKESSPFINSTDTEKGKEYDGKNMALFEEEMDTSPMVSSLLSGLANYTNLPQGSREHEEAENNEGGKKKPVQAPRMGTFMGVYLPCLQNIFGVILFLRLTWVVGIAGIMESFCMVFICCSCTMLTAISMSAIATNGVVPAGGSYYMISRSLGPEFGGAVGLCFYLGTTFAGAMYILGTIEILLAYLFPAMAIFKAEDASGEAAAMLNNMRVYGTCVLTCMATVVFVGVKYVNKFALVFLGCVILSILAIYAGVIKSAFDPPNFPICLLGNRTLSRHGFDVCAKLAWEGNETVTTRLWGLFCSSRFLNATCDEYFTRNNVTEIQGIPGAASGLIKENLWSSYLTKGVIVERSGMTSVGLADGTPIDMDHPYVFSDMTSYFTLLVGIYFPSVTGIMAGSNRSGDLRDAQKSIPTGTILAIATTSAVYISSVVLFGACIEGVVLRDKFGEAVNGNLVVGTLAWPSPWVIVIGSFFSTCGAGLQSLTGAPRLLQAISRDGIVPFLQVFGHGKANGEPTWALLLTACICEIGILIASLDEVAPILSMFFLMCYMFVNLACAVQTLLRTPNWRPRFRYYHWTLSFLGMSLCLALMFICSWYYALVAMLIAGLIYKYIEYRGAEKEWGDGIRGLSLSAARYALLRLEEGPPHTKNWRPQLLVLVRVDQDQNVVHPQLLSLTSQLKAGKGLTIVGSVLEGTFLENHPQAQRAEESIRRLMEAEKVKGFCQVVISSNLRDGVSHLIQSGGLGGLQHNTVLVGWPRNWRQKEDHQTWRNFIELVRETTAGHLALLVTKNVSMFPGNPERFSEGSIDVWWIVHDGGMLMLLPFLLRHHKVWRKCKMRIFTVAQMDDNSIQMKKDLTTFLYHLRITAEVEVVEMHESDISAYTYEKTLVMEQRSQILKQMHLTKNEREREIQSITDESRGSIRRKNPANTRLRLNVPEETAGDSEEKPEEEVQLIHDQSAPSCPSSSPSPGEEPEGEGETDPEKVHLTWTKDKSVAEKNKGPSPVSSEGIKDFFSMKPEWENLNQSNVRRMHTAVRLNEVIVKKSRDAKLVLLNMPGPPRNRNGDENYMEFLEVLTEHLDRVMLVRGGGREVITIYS
# Sequence of UniProt Q5TA31 (Q5TA31 whole entry, looked up): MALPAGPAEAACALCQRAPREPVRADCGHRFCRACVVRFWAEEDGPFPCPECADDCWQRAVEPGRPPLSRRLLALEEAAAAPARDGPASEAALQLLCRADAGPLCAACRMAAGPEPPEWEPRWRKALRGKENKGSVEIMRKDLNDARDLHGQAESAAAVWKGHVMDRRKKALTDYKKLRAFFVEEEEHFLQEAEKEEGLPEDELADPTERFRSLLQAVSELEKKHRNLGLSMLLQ
# Sequence of UniProt Q96DM3 (Q96DM3 whole entry, looked up): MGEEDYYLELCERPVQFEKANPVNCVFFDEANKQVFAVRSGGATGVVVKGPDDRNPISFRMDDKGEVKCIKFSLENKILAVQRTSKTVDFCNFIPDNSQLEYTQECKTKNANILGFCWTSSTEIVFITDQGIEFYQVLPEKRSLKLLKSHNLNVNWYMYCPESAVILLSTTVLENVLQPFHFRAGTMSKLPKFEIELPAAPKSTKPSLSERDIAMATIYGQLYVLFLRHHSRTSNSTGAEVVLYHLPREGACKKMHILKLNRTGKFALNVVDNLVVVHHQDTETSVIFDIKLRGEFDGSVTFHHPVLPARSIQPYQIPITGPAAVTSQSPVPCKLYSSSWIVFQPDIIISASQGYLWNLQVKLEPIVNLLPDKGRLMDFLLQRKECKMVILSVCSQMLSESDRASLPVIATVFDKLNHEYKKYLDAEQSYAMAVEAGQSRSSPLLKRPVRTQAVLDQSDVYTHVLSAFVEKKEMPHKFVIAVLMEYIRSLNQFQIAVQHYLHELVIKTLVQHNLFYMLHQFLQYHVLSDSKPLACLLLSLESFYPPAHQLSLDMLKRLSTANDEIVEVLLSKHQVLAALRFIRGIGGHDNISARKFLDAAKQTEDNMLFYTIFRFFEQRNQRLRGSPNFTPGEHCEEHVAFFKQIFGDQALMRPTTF
Target,log2 fold change (saracatinib),log2 fold change (sotrastaurin),log2 fold change (alvocidib),log2 fold change (Tubastatin A),log2 fold change [1],log2 fold change (defactinib),log2 fold change (rucaparib),log2 fold change [2],log2 fold change (encorafenib),log2 fold change [3],log2 fold change [4],log2 fold change (filanesib),log2 fold change (zotarolimus),log2 fold change (idasanutlin),log2 fold change (alisertib),log2 fold change [5],log2 fold change (gefitinib),log2 fold change [6],log2 fold change (lapatinib),log2 fold change (pictilisib)
RPS6KA2 isoform 2 (UniProt Q15349),0,-0.049,-0.019,-0.01,-0.422 (active),-0.209,-0.049,-0.08,0.014,-0.009,-0.023,-0.006,0.016,-0.033,-0.052,-0.259,-0.078,0.001,-0.011,-0.106
RNF187 (UniProt Q5TA31),-0.069,0.001,-0.092,0.196,-0.084,-0.047,-0.139,0.05,-0.042,-0.05,0.028,0.003,-0.006,-0.032,-0.104,0.047,-0.012,-0.053,-0.07,-0.037
"RAD50, A0A494C0Y7",-0.101,0.048,-0.026,-0.079,,-0.146,-0.206,0.198,0.15,-0.055,-0.054,0.001,-0.021,-0.05,0.127,-0.077,,0.035,-0.142,0.085
ROMO1 (UniProt P60602),0.022,-0.091,0.023,0.048,0.013,,-0.038,-0.012,0.026,,,-0.024,-0.069,0.044,0.005,-0.024,0.034,0.033,-0.079,0.035
RPS20 isoform 2 (UniProt P60866),-0.1,0.019,0.196,0.054,0.066,0.216,0.093,-0.009,0.041,0.001,-0.086,0.085,0.019,0.047,-0.018,-0.015,-0.036,-0.157,0.108,-0.006
SLC12A5 (UniProt Q9H2X9),-0.152,0.053,-0.067,-0.072,-0.007,0.08,-0.138,0.148,0.044,0.075,0.323,-0.071,-0.076,0.017,0.299,-0.097,,0.124,0.085,
RPS27A (UniProt P62979),0.029,0.107,0.136,-0.013,0.05,0.227,0.105,0.043,-0.007,0.156,-0.084,0.215,0.009,0.129,-0.041,-0.066,-0.076,-0.185,-0.006,-0.13
RMC1 (UniProt Q96DM3),-0.002,-0.01,-0.105,0.007,0.014,-0.041,0.029,0.014,-0.013,-0.018,-0.002,-0.058,-0.015,-0.047,-0.059,-0.006,0.045,0.044,-0.029,-0.105
